The supplement of paper PMC10849652
About 8,800 targets were measured; listed, in parts, are those with a hit and a random draw of the rest. About 0.5% of all pairs of compound and target were hits. Values without a mark were called inactive.

Key:
Test in all cases: log2 fold change, soluble protein after heating vs DMSO (PISA); higher = thermal stabilisation; K562 lysate, 10 uM; active = over 0.2 and 3.5 SD of the protein, either way, in both replicates (recomputed)
alvocidib = compound: CN1CC[C@H](c2c(O)cc(O)c3c(=O)cc(-c4ccccc4Cl)oc23)[C@H](O)C1 [alvocidib]
Procedure, shortened: (§1)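 Quantification was by TMTpro 16plex LC-MS/MS with equalised channel sums, applied to the supernatant after 21,000xg for 90 min. Samples were crude K562 extract at 1 mg/mL protein in PBS pH 7.4 with 1 mM MgCl2, treated with 10 μM compound for 30 min, heated for 3 min across 48°C-58°C, pooled and brought to 0.5% NP-40 at 4°C. Values are log-two fold changes in thermal stability relative to solvent controls, from duplicates.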

Tubastatin A = compound: CN1CCc2c(c3ccccc3n2Cc2ccc(C(=O)NO)cc2)C1 [Tubastatin A]
Procedure, shortened: as §1

[1] = compound: CNC(=O)C1=CC=CC=C1NC2=NC(=NC=C2Cl)NC3=C(C=C(C=C3)N4CCOCC4)OC
Procedure, shortened: as §1

defactinib = compound: CNC(=O)c1ccc(Nc2ncc(C(F)(F)F)c(NCc3nccnc3N(C)S(C)(=O)=O)n2)cc1 [defactinib]
Procedure, shortened: as §1

[2] = compound: CNc1nc(-c2ccc3c(N)n[nH]c3c2)cc(N2C[C@@H](C(=O)NC3CCCCC3)CC[C@H]2C)n1
Procedure, shortened: as §1

encorafenib = compound: COC(=O)N[C@@H](C)CNc1nccc(-c2cn(C(C)C)nc2-c2cc(Cl)cc(NS(C)(=O)=O)c2F)n1 [encorafenib]
Procedure, shortened: as §1

[3] = compound: COC(=O)[C@H](CCSC)NC(=O)C1=C(C=C(C=C1)NC[C@H](CS)N)C2=CC=CC=C2
Procedure, shortened: as §1

alisertib = compound: COc1cc(Nc2ncc3c(n2)-c2ccc(Cl)cc2C(c2c(F)cccc2OC)=NC3)ccc1C(=O)O [alisertib]
Procedure, shortened: as §1

[4] = compound: COc1cc2nc(-c3cc(F)ccc3O)nc(N[C@@H]3CNC[C@H]3C(C)(C)O)c2cc1OC
Procedure, shortened: as §1

gefitinib = compound: COc1cc2ncnc(Nc3ccc(F)c(Cl)c3)c2cc1OCCCN1CCOCC1 [gefitinib]
Procedure, shortened: as §1

lapatinib = compound: CS(=O)(=O)CCNCc1ccc(-c2ccc3ncnc(Nc4ccc(OCc5cccc(F)c5)c(Cl)c4)c3c2)o1 [lapatinib]
Procedure, shortened: as §1

pictilisib = compound: CS(=O)(=O)N1CCN(Cc2cc3nc(-c4cccc5[nH]ncc45)nc(N4CCOCC4)c3s2)CC1 [pictilisib]
Procedure, shortened: as §1

crizotinib = compound: C[C@@H](Oc1cc(-c2cnn(C3CCNCC3)c2)cnc1N)c1c(Cl)ccc(F)c1Cl [crizotinib]
Procedure, shortened: as §1

[5] = compound: C[C@H](C1=CC=C(C=C1)C(=O)NC2=C3C=CNC3=NC=C2)N
Procedure, shortened: as §1

duvelisib = compound: C[C@H](Nc1ncnc2nc[nH]c12)c1cc2cccc(Cl)c2c(=O)n1-c1ccccc1 [duvelisib]
Procedure, shortened: as §1

gandotinib = compound: Cc1cc(Nc2cc(CN3CCOCC3)c3nc(C)c(Cc4ccc(Cl)cc4F)n3n2)n[nH]1 [gandotinib]
Procedure, shortened: as §1

tozasertib = compound: Cc1cc(Nc2cc(N3CCN(C)CC3)nc(Sc3ccc(NC(=O)C4CC4)cc3)n2)n[nH]1 [tozasertib]
Procedure, shortened: as §1

doramapimod = compound: Cc1ccc(-n2nc(C(C)(C)C)cc2NC(=O)Nc2ccc(OCCN3CCOCC3)c3ccccc23)cc1 [doramapimod]
Procedure, shortened: as §1

bafetinib = compound: Cc1ccc(NC(=O)c2ccc(CN3CC[C@H](N(C)C)C3)c(C(F)(F)F)c2)cc1Nc1nccc(-c2cncnc2)n1 [bafetinib]
Procedure, shortened: as §1

[6] = compound: Cc1cccc(CC(=O)N2CCc3c2ccc(-c2cn(C)c4ncnc(N)c24)c3F)n1
Procedure, shortened: as §1

Chain of UniProt O94916 (O94916 whole entry, looked up): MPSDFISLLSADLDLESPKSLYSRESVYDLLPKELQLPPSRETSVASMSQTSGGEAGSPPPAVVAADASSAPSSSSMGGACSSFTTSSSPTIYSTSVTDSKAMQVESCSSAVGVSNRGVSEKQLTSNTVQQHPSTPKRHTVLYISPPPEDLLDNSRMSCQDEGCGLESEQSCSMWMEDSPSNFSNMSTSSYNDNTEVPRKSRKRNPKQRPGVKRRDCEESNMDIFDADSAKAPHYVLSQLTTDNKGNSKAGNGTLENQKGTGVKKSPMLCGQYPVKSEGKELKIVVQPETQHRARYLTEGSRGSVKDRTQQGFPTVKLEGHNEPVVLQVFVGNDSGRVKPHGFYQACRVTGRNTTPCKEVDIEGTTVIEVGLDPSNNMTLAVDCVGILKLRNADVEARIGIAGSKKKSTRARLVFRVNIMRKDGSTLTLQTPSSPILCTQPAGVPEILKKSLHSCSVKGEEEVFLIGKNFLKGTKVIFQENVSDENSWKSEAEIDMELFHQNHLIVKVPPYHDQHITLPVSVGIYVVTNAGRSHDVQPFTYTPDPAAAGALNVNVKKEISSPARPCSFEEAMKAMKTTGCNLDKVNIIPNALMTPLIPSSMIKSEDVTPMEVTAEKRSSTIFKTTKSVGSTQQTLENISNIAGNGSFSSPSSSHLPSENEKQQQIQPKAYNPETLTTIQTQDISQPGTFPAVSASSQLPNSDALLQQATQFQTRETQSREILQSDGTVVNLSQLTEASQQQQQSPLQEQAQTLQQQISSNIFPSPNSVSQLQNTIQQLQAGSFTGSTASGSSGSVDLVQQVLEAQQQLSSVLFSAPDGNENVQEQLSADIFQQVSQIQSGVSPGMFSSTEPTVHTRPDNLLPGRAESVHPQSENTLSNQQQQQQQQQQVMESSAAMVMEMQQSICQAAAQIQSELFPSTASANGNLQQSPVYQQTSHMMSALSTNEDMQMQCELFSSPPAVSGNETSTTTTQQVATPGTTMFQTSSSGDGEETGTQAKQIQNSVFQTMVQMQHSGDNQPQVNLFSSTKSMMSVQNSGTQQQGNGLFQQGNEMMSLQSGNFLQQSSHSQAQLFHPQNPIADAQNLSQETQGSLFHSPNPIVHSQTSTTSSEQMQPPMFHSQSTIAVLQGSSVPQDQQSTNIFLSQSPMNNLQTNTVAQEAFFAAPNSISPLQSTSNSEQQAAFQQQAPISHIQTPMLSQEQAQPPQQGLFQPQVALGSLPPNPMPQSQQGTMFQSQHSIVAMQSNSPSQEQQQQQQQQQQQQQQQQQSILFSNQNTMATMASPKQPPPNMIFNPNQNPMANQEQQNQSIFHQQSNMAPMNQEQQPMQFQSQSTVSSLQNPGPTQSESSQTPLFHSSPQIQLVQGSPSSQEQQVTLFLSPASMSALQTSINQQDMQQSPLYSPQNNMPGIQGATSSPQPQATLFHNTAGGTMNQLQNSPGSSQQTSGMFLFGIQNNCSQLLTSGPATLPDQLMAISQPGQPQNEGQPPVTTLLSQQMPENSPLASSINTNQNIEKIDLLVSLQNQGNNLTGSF
Chain of UniProt Q9Y5N5 (Q9Y5N5 whole entry, looked up, one chain of several): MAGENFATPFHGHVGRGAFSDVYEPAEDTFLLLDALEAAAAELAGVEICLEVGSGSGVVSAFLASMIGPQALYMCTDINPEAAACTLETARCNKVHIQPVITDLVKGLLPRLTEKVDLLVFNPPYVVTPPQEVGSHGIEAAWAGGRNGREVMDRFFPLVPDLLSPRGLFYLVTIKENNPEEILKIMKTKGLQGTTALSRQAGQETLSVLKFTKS
Chain of UniProt Q6IBW4 (Q6IBW4 whole entry, looked up): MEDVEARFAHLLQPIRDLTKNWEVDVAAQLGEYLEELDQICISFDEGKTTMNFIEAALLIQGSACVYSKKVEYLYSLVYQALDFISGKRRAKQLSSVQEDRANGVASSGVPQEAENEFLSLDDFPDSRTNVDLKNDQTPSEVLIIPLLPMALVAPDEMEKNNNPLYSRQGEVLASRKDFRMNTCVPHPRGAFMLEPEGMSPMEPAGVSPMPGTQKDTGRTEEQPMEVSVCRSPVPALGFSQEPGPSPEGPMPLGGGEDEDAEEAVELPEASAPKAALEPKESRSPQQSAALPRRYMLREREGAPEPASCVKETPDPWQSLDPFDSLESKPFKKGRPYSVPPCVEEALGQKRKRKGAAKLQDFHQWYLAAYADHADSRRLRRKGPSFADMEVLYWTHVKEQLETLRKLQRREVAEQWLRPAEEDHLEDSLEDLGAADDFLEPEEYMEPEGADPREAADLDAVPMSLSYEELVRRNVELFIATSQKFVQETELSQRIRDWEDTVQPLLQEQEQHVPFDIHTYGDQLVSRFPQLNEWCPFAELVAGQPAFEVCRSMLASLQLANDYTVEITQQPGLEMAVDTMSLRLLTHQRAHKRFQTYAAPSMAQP
Chain of UniProt Q5VZE5 (Q5VZE5 whole entry, looked up): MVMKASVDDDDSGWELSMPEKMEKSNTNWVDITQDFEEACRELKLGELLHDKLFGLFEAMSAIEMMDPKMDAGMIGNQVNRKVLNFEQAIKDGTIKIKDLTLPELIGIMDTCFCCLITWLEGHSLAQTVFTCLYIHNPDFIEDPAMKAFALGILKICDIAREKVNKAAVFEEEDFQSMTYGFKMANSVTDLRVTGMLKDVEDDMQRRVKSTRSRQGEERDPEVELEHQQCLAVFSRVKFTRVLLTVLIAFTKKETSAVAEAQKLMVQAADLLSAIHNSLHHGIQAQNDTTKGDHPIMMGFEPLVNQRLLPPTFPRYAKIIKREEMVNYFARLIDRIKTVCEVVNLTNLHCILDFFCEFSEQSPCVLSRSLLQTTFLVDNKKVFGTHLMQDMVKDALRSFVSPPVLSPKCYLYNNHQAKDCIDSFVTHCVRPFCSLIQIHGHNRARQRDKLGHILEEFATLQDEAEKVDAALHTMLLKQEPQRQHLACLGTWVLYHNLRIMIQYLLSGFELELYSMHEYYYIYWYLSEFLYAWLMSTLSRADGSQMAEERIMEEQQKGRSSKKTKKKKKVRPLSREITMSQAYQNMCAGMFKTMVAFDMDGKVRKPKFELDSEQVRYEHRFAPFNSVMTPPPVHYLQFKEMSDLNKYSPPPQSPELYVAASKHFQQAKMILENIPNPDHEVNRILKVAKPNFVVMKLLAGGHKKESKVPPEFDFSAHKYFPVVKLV
Chain of UniProt Q08J23 (Q08J23 whole entry, looked up): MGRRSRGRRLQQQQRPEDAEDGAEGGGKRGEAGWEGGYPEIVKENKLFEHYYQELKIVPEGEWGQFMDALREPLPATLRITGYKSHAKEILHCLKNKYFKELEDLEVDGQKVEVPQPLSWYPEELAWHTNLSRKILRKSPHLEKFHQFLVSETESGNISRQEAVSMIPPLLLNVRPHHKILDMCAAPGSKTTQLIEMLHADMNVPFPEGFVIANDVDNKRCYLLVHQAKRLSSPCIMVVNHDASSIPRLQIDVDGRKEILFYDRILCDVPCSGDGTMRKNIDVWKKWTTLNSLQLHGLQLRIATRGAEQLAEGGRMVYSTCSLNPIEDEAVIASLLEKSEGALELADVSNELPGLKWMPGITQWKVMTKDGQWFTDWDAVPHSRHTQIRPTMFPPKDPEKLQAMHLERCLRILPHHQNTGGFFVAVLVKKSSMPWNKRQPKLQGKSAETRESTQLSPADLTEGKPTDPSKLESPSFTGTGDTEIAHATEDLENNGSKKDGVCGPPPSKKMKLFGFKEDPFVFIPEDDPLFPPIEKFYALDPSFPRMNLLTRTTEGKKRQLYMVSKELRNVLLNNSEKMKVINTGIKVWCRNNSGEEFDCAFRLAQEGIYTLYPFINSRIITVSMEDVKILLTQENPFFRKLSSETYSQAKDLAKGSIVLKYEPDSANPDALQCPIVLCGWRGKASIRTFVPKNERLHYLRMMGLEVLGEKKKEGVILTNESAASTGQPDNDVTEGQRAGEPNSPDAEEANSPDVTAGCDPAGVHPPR
Chain of UniProt Q8NC60 (Q8NC60 whole entry, looked up): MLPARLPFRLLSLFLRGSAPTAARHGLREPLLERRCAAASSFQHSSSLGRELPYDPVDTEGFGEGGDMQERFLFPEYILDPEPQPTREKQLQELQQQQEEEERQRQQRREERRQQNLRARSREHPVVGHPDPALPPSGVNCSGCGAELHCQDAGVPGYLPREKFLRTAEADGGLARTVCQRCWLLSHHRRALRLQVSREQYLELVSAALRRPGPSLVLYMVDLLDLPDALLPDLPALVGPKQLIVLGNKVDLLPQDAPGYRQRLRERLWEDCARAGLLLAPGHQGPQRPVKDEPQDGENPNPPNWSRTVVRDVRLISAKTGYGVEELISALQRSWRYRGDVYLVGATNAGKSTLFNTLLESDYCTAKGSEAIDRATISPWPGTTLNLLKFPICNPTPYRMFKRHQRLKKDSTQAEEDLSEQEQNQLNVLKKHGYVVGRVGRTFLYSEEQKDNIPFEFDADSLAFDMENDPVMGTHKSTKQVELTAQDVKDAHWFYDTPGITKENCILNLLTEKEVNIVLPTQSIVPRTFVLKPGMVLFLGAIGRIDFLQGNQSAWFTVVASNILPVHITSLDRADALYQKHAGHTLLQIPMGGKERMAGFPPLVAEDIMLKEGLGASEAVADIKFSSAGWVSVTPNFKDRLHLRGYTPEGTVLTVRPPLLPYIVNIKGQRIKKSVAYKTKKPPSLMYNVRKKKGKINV

Target	log2 fold change (alvocidib)	log2 fold change (Tubastatin A)	log2 fold change [1]	log2 fold change (defactinib)	log2 fold change [2]	log2 fold change (encorafenib)	log2 fold change [3]	log2 fold change (alisertib)	log2 fold change [4]	log2 fold change (gefitinib)	log2 fold change (lapatinib)	log2 fold change (pictilisib)	log2 fold change (crizotinib)	log2 fold change [5]	log2 fold change (duvelisib)	log2 fold change (gandotinib)	log2 fold change (tozasertib)	log2 fold change (doramapimod)	log2 fold change (bafetinib)	log2 fold change [6]
N6AMT1 (UniProt Q9Y5N5)	0.062	0.026	0.048	0.361 (active)	0.021	-0.011	0.069	-0.084	0.004	-0.045	-0.018	-0.038	-0.02	0.34 (active)	-0.017	-0.033	0.008	0.014	-0.109	-0.098
NSUN2 (UniProt Q08J23)	0.019	-0.097	-0.018	0.007	-0.024	-0.011	0.096	0.014	-0.007	-0.02	-0.009	-0.006	-0.024	0.072	-0.005	-0.05	-0.011	-0.009	-0.038	-0.007
NAA35 (UniProt Q5VZE5)	0.018	-0.056	-0.007	0.034	0	0.01	-0.001	-0.026	-0.006	-0.008	0.009	0.032	-0.031	0.082	-0.007	-0.042	-0.003	0.031	-0.057	-0.022
NCAPH2 (UniProt Q6IBW4)	0.038	-0.193	0	0.005	-0.084	0.064	-0.039	-0.027	0.01	-0.048	-0.075	-0.023	-0.04	-0.01	-0.03	-0.052	0.058	-0.051	-0.036	0.185
NOA1 (UniProt Q8NC60)	-0.016	-0.11	0.063	-0.076	0.063	-0.049	-0.023	0.039	0.023	-0.042	-0.043	0.032	-0.052	-0.282	0.014	0.039	-0.034	0.021	-0.221	0.167
NFAT5 isoform 5 (UniProt O94916)	-0.026	0.003	-0.027	0.007	0.077	0.043	-0.041	-0.072	-0.01	0.454 (active)	0.033	-0.002	0.053	-0.053	-0.041	0.045	-0.039	0.007	-0.041	0.008
NCAPH (UniProt Q15003)	0.007	-0.089	0.008	0.015	0.023	0.013	0.063	0.015	0.018	0.006	-0.012	0.005	-0.019	-0.015	0.046	-0.101	0	0.036	-0.013	0.028
